Screening results (PubChem BioAssay)
Sampled rows, rich in hits. Any-hit rate of the full collection: about 18%.
DT40 TDP1 CPT – DT40-hTDP1 cell growth loss with CPT; chicken DT40 Tdp1-/-;hTDP1 cells + 20 nM CPT, ATP luminescence, 48 h; Potency, µM (top dose mostly 46.2 µM), without a hit: at the top dose activity change, negative = growth inhibition, usual class: inhibitors; 420,000 compounds, 12% hits; AID 686979; also: nearly all actives have a fitted effect of over 55% in size
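Chicken DT40 Tdp1-/- cells complemented with human TDP1, 400 cells/well, exposed to compounds plus 20 nM camptothecin for at least 48 h at 37 C; viability read as ATP content by CellTiter-Glo luminescence.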
TDP1 inh – inhibitors of human tyrosyl-DNA phosphodiesterase TDP1. Q9NUW8. recombinant TDP1, AlphaScreen DNA substrate cleavage. Potency, µM (top dose mostly 130 µM), for the others: at the top dose activity change, negative = inhibition, actives largely listed as inhibitors. 350,000 compounds, 0.28% hits. AID 485290; also: nearly all actives have a fitted effect of over 40% in size
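Steps: enzyme plus compound, 15 min RT; add biotin/phosphotyrosine-FITC oligonucleotide (15 nM final), react 5 min; add donor/acceptor beads (10 ug/ml final), 10 min; read AlphaScreen. Tdp1 at 1 nM final.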
DT40 TDP1 no CPT – qHTS for Inhibitors of human tyrosyl-DNA phosphodiesterase 1 (TDP1): qHTS in cells in absence of CPT. DT40 Tdp1-/- hTDP1 cells, no CPT, ATP luminescence, 48 h. Potency, µM (top dose mostly 46.2 µM), for the others: at the highest dose activity change, negative = growth inhibition, actives largely listed as inhibitors. 420,000 compounds, 15% hits. AID 686978, 2013; also: nearly all actives have a fitted effect of over 55% in size
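Chicken DT40 Tdp1-/- cells stably complemented with human TDP1 were seeded at 400 cells/well with DMSO in place of 20 nM camptothecin. After compound pinning, cells grew at least 48 hr at 37 °C; viability read by CellTiter-Glo luminescence.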
PLK1 PBD inh – PLK1 (human) polo-box domain binding inhibition | P53350 | Plk1 PBD binding of FITC phosphopeptide, fluorescence polarization | Potency, µM, inactives show max response, negative = inhibition, most hits filed as inhibitors | 360,000 compounds, 2.8% hits | AID 720504; also: series mostly up to about 57 µM; nearly all actives have a fitted effect of over 65% in size
Target sequence (P53350 whole entry, looked up, the tested form may be a part): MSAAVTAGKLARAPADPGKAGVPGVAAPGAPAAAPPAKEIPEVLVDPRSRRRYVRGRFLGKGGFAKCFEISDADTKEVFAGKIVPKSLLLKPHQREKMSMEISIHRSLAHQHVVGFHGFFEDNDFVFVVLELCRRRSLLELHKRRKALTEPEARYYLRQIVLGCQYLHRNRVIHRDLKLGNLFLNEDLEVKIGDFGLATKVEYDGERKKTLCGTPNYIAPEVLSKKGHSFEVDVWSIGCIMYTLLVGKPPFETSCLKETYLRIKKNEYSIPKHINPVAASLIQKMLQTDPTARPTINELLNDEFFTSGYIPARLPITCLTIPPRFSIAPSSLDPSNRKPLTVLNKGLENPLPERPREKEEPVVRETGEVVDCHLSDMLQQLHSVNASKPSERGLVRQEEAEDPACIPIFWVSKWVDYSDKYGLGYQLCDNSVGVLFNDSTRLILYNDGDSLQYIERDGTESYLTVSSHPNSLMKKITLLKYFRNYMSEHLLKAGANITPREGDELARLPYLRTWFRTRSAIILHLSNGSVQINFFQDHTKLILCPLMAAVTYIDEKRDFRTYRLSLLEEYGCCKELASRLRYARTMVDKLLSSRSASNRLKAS
KAT2A inh – GCN5L2 (KAT2A) acetyltransferase inhibition; 390,000 compounds, 0.21% hits; GCN5L2 HAT assay, ThioGlo1 CoA-SH fluorescence; Q92830; AID 504327; Potency, µM (highest dose often 58.9 µM), inactives show at the top dose activity change, negative = inhibition, actives largely listed as inhibitors
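Titration-based screen in which CoA formation is detected via maleimide probe ThioGlo1 (50uM) turning fluorescent on thiol reaction; substrates H3(1-25) 75uM and acetyl-CoA 70uM, GCN5L2 20nM, 20 min incubation at room temperature.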
VDR inh – vitamin D3 receptor (human) inhibition; P11473; VDR-SRC2-3 peptide fluorescence polarization, 2 h; Potency, µM, for the others: max response, negative = inhibition, usual class: inhibitors; 400,000 compounds, 0.93% hits; AID 504847
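Reagent solutions, kept cold and dark, are dispensed first; compounds are then pinned in at 23 nl, plates briefly spun, and incubated 2 h at ambient temperature. Inhibition of VDR–SRC2-3 peptide binding is read by fluorescence polarization.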
Active calls of the source: *; ? = inconclusive; / = not tested or not shown; ! = not active in a repeat; [ ] = another dose, or the depositor's remark. Calls follow the shape of the dose curve; as a rule, active = well fitted curve in the direction sought with a large enough effect; inconclusive = small, poorly fitted or top-dose-only effect, or another doubt; inactive = no such curve, though single readings can be large; an effect the other way counts as inactive or inconclusive. % is scaled to controls: 0 for no effect and ±100 for the full control effect; potency is read from the fitted curve at half-maximal effect.

SMILES | DT40 TDP1 CPT | TDP1 inh | DT40 TDP1 no CPT | PLK1 PBD inh | KAT2A inh | VDR inh
COc1ccc(OC)c(N2C(=O)CC(=O)NC2=O)c1 | 4% | 2% | 5% | -22% | -5% | 1%
CC1CCC2C(C)C(=O)OC3OC4(C)CCC1C32OO4 (stereo not given) | ? | 3%[56.1 µM] | 0.84µM*! | -1% | -15% | 15%
C=C1C(=O)OC2C1CCC(C)C1(O)C=CC(=O)C21C (stereo not given) | 2.6µM* | / | 2.3µM* | -7% | / | -14%
O=C(CN1CCN(C(=O)CNC(=O)c2ccc(-c3ccccc3)cc2)CC1)Nc1ccccc1Cl | 13µM* | / | 13µM* | 0% | / | /
CO[C@H](C(=O)[C@@H](O)[C@@H](C)O)C1Cc2cc3cc(O[C@H]4C[C@@H](O[C@H]5C[C@@H](O)[C@H](O)[C@@H](C)O5)[C@@H](O)[C@@H](C)O4)c(C)c(O)c3c(O)c2C(=O)[C@H]1O[C@H]1C[C@@H](O[C@H]2C[C@@H](O[C@H]3C[C@](C)(O)[C@H](O)[C@@H](C)O3)[C@H](O)[C@@H](C)O2)[C@H](O)[C@@H](C)O1 (stereo not given in full) | 0.075µM* | / | 0.084µM* | / | 8% | ?
C[C@H]1CN([C@@H](C)CO)C(=O)c2cc(-c3cccnc3)cnc2O[C@H]1CN(C)Cc1ccc(Oc2ccccc2)cc1 | ? | / | ? | -5% | / | /
OCC1OC(n2cnc3cc(Cl)c(Cl)cc32)C(O)C1O (stereo not given) | 15µM*! | 7% | ? | -9% | 0% | 14%
CCC(=Nc1ccc(Cc2ccncc2)cc1)c1c(O)n(C)c(=O)n(C)c1=O | 5µM*! | 1% | 5µM* | -1% | -4% | -9%
O=C1NC(=O)N(c2ccc(Cl)cc2)C(=O)/C1=C\c1ccc(Sc2nc3ccccc3[nH]2)o1 | 16µM* | -4% | ? | 3.8µM* | ? | -23%
O=c1c2ccccc2sn1-c1ccc(Cl)cc1 | 2.1µM* | / | 1.8µM* | 3µM* | / | /
COCC(=O)N1CCC2(CCCN(Cc3ccncc3)C2)CC1 | 4% | / | -11% | / | 6% | -7%
Cc1ccc(Cn2cccc(C(=O)Nc3ccc4c(c3)OCCO4)c2=O)cc1 | 21µM* | -3% | 16µM* | / | -10% | 21%
CCC(=Nc1ccc2c(c1)CCC2)c1c(O)n(C)c(=O)n(C)c1=O | 12µM* | -5% | 21µM* | -11% | -1% | 9%
COc1ccc(-c2cc3nc(NCc4ccc(N(C)C)cc4)n(C)c(=O)c3s2)cc1OC | ? | / | -25% | -6% | / | /
CCCCCn1c(=O)c(C(=O)NC(C)c2ccccc2)c(O)c2ccccc21 (stereo not given) | ? | / | 21µM* | -3% | 1% | 15%
CN1CCN(S(=O)(=O)c2ccc(Cl)nc2)CC1 | 11% | 3% | -1% | -6% | 4% | 9%
Cc1cccc(C)c1-n1nnnc1C(c1cccc2ccccc12)N1CCC2(CC1)C(=O)NCN2c1ccccc1 (stereo not given) | 18µM* | / | 12µM* | 7% | / | /
CCCCn1c(O)c(C(CC)=Nc2ccc(C(=O)O)cc2)c(=O)[nH]c1=O | -18% | -4%[56.1 µM] | -17% | 18% | -1% | -15%
O=C(Oc1ccc2ccc(OC(=O)N3CCCCCC3)cc2c1)N1CCCCCC1 | 12µM* | -3% | 21µM* | 8% | -9% | -9%
COc1ccccc1S(=O)(=O)N(C)C[C@@H]1Oc2cc(C#CCC(C)C)ccc2S(=O)(=O)N([C@H](C)CO)C[C@@H]1C | ? | / | ? | 0% | / | /
CCCCC/C=C\C/C=C\C/C=C\C/C=C\CCCC(=O)Nc1ccc(O)cc1 | 27µM* | 0% | 21µM* | / | -19% | -1%
Cc1ccccc1-c1nc(CN2C(=O)CN=C(c3ccccc3)c3ccccc32)c(C)o1 | ? | 1% | -78% | / | -5% | 9%
O=C(Nc1ccc(Cl)cc1)O/N=C(\c1ccccc1)c1ccccn1 | -13% | 1% | -7% | ? | 1% | 6%
COC(=O)C1=C(c2ccc(Cl)c(C(F)(F)F)c2)C[C@@H]2CC[C@H]1N2C(=O)NCc1ccco1 | ? | 2% | 21µM* | -15% | -15% | -23%
CC[C@H](C)[C@@H]1NC(=O)CNC(=O)c2csc(n2)[C@H](C(C)(C)O)OC(=O)C(C)(C)[C@H](CCCC(C)(Cl)Cl)OC(=O)c2csc1n2 | 0.052µM* | / | 0.18µM* | 0% | / | /
SMILES | DT40 TDP1 CPT | TDP1 inh | DT40 TDP1 no CPT | PLK1 PBD inh | KAT2A inh | VDR inh
COc1ccc(C(=O)Nc2ccc(-c3nc4ccccc4s3)cc2C)cc1Cl | ? | 7% | -29% | / | 0% | 3%
CN(C)C(=O)Oc1c(Cl)cc(Cl)c2cccnc12 | 1% | -1% | -3% | -10% | 2% | -4%
O=C(O)CCCC[C@@H]1SC[C@@H]2NC(=O)N[C@@H]21 | 3% | / | 0% | 1% | / | ?
Cc1ccc(S(=O)(=O)N(C)C[C@@H]2Oc3ncc(Br)cc3C(=O)N([C@H](C)CO)C[C@@H]2C)cc1 | ? | / | ? | -18% | / | /
Cc1c(CC(=O)N2C[C@H]3C[C@@H](C2)c2cccc(=O)n2C3)c(=O)oc2cc(O)c(Cl)cc12 | 24% | / | 7% | -3% | 20µM* | -13%
COc1ccccc1N1CCN(Cc2cc(C)c(C)cc2O)CC1 | 23µM* | 0% | 21µM* | 0% | -2% | -1%
CN(C(=O)Oc1cccc2cccnc12)c1ccccc1 | 0% | 5% | -7% | -6% | -2% | 4%
O=C(N/N=C\c1ccc(COc2ccc([N+](=O)[O-])cc2)o1)c1cccc(Cl)c1 | -14% | 4% | ? | -3% | -8% | 1%
Nc1nnc(Sc2ncccc2[N+](=O)[O-])s1 | ? | 3% | 16µM* | 9.5µM* | 2% | -23%
COc1ccccc1CCNC1CCC(C(C)(C)C)CC1 (stereo not given) | ? | 7% | 21µM* | -2% | -2% | 18%
C=C(C)c1cc2cc(C(C)=O)c(O)cc2o1 | 9%[9.04 µM] | 7% | -4%[9.04 µM] | / | -6% | -3%
Cc1ccc(C2=NC(C)(C)N3C2C3c2ccc([N+](=O)[O-])cc2)cc1 (stereo not given) | ? | -1% | 21µM* | -9% | -2% | -17%
CN1C(=O)/C(=C\c2ccc(N3CCCCCC3)cc2)C(=O)NC1=S | ? | 0% | ? | 2.1µM* | -4% | ?
Cc1ccc(-c2csc(NC(CO)c3nc4ccccc4n3CCOCCO)n2)cc1 (stereo not given) | ? | / | 23µM* | 21µM* | / | -12%
ClCC(Cl)Cl | / | 2% | / | / | / | /
O=C(Cc1n[nH]c(=O)c2ccccc12)OCc1c(Cl)cccc1Cl | ? | -4% | ? | -5% | -12% | 26%
COc1cccc(OC)c1-c1nn2c(-c3n[nH]c4c3CCC4)nnc2s1 | 6.3µM* | -5% | 5.6µM* | / | / | -19%
CN(C)[C@@H](Cc1ccccc1)c1ccccc1 | / | / | / | / | -3% | 5%
CCc1ccc(NC(=O)c2cccn(Cc3cccc([N+](=O)[O-])c3)c2=O)cc1 | -19% | -3% | 21µM* | / | -12% | 2%
